HT1080NT lethal = qHTS for induction of synthetic lethality in tumor cells producing 2HG: qHTS for the HT-1080-NT fibrosarcoma cell line; actives 1.6% (n = 360,000); AID 686970, 2013; Potency, µM (series often up to 46.1 µM), inactives show top-dose activity, negative = less viability, usual class: cytotoxic; HT-1080-NT fibrosarcoma viability, CellTiter-Glo ATP luminescence, 48 h;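 further: NT is the 2HG producing partner of a matched IDH1 knockdown line; 0% = DMSO-treated cells and -100% = media-only wells without cells; nearly all actives have a fitted effect of over 55% in size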
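Viability by CellTiter-Glo luminescence after 48 h compound exposure at 37C of HT-1080-NT cells (750/well, RPMI, 5% FBS). % activity scaled between DMSO wells and medium-only wells, then curve-fitted and categorized by curve class.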
MCF10A rerep = A quantitative high throughput screen for small molecules that induce DNA re-replication in MCF 10a normal breast cells. MCF 10A DNA re-replication, Hoechst nuclear intensity, 48 h. Potency, µM (highest dose often 46.1 µM), for inactives: at the top dose activity, positive = re-replication, actives largely listed as activators. actives 2.9% (n = 350,000); further: % of control where 0% means no effect; nearly all actives have a fitted effect of over 50% in size
KB-V1 cytotox = qHTS assay for MDR1-selective chemotherapeutics: Primary screen using the drug-selected MDR subline cells KB-V1; KB-V1 MDR cells viability, CellTiter-Glo, 72 h; Potency, µM (doses to about 46.1 µM), actives largely listed as cytotoxic; actives 3.4% (n = 400,000); further: on the % scale 0 is the no-effect control and ±100 the full control effect; nearly all actives have a fitted effect of over 60% in size
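Cells of the MDR subline KB-V1 are plated, dosed with compound at multiple concentrations, and incubated 72 h at 37 degrees C; CellTiter-Glo is then added and luminescence read after 10 min.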
SW480 rerep = A quantitative high throughput screen for small molecules that induce DNA re-replication in SW480 colon adenocarcinoma cells; SW480 DNA re-replication, Hoechst DNA content imaging, 48 h; Potency, µM (titrated, usually from 46.1 µM), for inactives: at the highest dose re-replication activation, most hits filed as activators; actives 1.8% (n = 340,000); further: % of control where 0% means no effect; nearly all actives have a fitted effect of over 55% in size
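Per well, 250 cells were exposed to pinned compound for 48 hr. Nuclear DNA was visualised with Hoechst (40 min, 37 C) and total object intensity recorded by fluorescence scanning.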
KB-3-1 tox = qHTS assay for MDR1-selective chemotherapeutics: Primary screen using the parental adenocarcinoma cell KB-3-1. actives 1.4% (n = 400,000). KB-3-1 viability, CellTiter-Glo ATP luminescence, 72 h. Potency, µM (doses to about 46.1 µM), actives largely listed as cytotoxic. AID 1347075, 2019; further: on the % scale 0 is the no-effect control and ±100 the full control effect; nearly all actives have a fitted effect of over 60% in size
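Screening of KB-3-1 cells (DMEM, 10% FBS, phenol-red free) ran from lowest to highest compound concentration; after 72 h at 37 °C viability was read luminescently and curves fitted.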
HT1080 IDH1KD tx = qHTS for induction of synthetic lethality in tumor cells producing 2HG: qHTS for the HT-1080-IDH1KD cell line; Potency, µM (top dose mostly 46.1 µM), for inactives: at the top dose activity, negative = toxicity, usual class: cytotoxic; actives 2% (n = 360,000); HT-1080 IDH1 knockdown viability, ATP luminescence, 48 h;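 further: 0% = DMSO wells and -100% = cell-free medium wells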
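After a 2 h attachment period, IDH1KD HT-1080 cells took pin-transferred compound for 48 h at 37 °C; ATP-based luminescence after 10 min room-temperature reagent incubation reported viability.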
The depositor's hits bear a star; i = inactive; ? = inconclusive; . = not tested or not shown; [ ] = another dose, or the depositor's remark. An excerpt weighted towards active compounds, which were near 7.9% of everything screened. The call rests on the fitted dose curve; in most records, active means well fitted curve in the direction sought with a large enough effect; inconclusive means small, poorly fitted or top-dose-only effect, or another doubt; inactive means no such curve, though single readings can be large; an effect the other way counts as inactive or inconclusive. Potency means the concentration at half of the fitted maximal effect.

SMILES	HT1080NT lethal	MCF10A rerep	KB-V1 cytotox	SW480 rerep	KB-3-1 tox	HT1080 IDH1KD tx
COc1ccc2[nH]cc(CCNC(=O)c3ccc4ccccc4n3)c2c1	-22%	15µM*	i	-64%	i	?
CCOc1ccc(CCNC(=O)CSc2nnnn2-c2ccc(C)cc2C)cc1OCC	.	.	?	.	i	.
Cc1ccc(-c2[nH]nc(N)c2N=Nc2cccc(Cl)c2C)cc1	?	21µM*	?	?	?	?
COc1ccc(/C=N/NC(=O)c2c(C)nc3ccc(Br)cn23)cc1OC	?	?	i	43%	i	4.6µM*
Nc1nc(N)c2nc(-c3ccccc3)c(N)nc2n1	2.3µM*	-45%	i	14%	i	2.9µM*
O=C(c1ccccc1)c1ccc(NCCCn2ccnc2)c([N+](=O)[O-])c1	-24%	25%	5.2µM*	-5%	?	-21%
O=C1CC(c2ccccc2)CC(O)=C1C=NC1CCCCC1 (stereo not given)	-15%	-2%	6.5µM*	8%	i	?
COc1ccc(N/C=C/C(=O)c2sc(-c3ccccc3)nc2C)cc1	?	?	18µM*	?	?	?
CCCn1c(NC(=O)c2ccco2)nc2ccccc21	?	-11%	15µM*	-8%	i	-27%
O=C1CC(c2ccc(O)cc2)Oc2ccccc21 (stereo not given)	-10%	?	i	3%	i	7%
COc1ccc(N2CCN(C(=O)Cn3cnc4sc(C)c(S(=O)(=O)N5CCC(C)CC5)c4c3=O)CC2)cc1	.	.	i	.	i	.
COCCCN1C(=O)C(CC(=O)NC2CCCCC2)CC(C(=O)N2CCCCCC2)=C1C (stereo not given)	-15%	.	i	.	.	-6%
Cc1ccc(C)c(N2CCN(C(=O)c3ccc4c(c3)N(Cc3ccc(F)cc3)C(=O)c3ccccc3S4=O)CC2)c1 (stereo not given)	.	.	i	.	i	.
Cc1cc(C)c2[nH]c(=O)c(CN(Cc3nnnn3C3CCCC3)C3CCCCC3)cc2c1	6%	-1%	i	-5%	i	19%
O=C(Nc1ccccc1)c1ccc(CN2CCc3ccccc3C2)cc1	-11%	?	?	10%	?	-26%
Cc1ccc(NS(=O)(=O)c2cc([N+](=O)[O-])ccc2NNC(=S)Nc2cc(C)ccc2C)c(C)c1	?	?	2.9µM*	?	21µM*	?
CCOc1ccc(NC(=O)CCc2c(C)nc3nc(C)nn3c2C)cc1	.	.	i	.	i	.
COc1ccc(NC2=C(Cl)C(=O)N(c3ccccc3)C2=O)c(OC)c1	12%	11%	i	-4%	i	6%
CN1CCN(C2=Cc3ccccc3Sc3cc(F)ccc32)CC1	16µM*	-2%	?	-6%	?	?
O=C1COc2ccc(-c3cc(-c4ccc(Cl)cc4)c4c(n3)-c3ccccc3OC4)cc2N1	.	.	i	.	i	.
Cn1c(CN2CCCC2)nc2cc(NC(=O)Nc3ccccc3)ccc21	-2%	-4%	i	1%	i	5%
CCCCCCCCN1C(=O)[C@H](CC(=O)NCCCC)C[C@@]2(C(=O)OC)CC(C)(C)CC=C12	?	.	21µM*	.	?	?
C=CCNC(=S)N1CCN(c2ccc([N+](=O)[O-])cc2)CC1	0%	11%	15µM*	-4%	i	-6%
O=C(CSc1ccc2nnc(CCNS(=O)(=O)c3ccccc3)n2n1)Nc1ccccc1C(F)(F)F	.	.	i	.	i	.
Cc1ccc(CNC(=O)Cn2c(=O)n(-c3ccc(C)cc3)c(=O)c3c2c2cc(C)ccc2n3C)cc1	.	.	i	.	i	.
SMILES	HT1080NT lethal	MCF10A rerep	KB-V1 cytotox	SW480 rerep	KB-3-1 tox	HT1080 IDH1KD tx
CCC1CCCCN1S(=O)(=O)c1ccc(C(=O)Nc2nnc(-c3ccccc3Cl)o2)cc1 (stereo not given)	?	?	?	?	?	8.2µM*
CCN(c1ccccc1)S(=O)(=O)c1ccc2[nH]cc(C(=O)NCc3ccc(C)cc3)c(=O)c2c1	.	.	i	.	i	.
C=C(C)Cn1c(SCC(=O)Nc2cccc(Cl)c2)nc2sc3c(c2c1=O)CCCC3	.	.	i	.	i	.
CC(=O)Nc1ccc(N=Cc2c(O)c(C(=O)Nc3ccccc3)cc3ccccc23)cc1	-28%	3.7µM*	?	-5%	i	?
CNC(=O)Nc1cc(C)nn1C	1%	-5%	i	23µM*	i	8%
O=C(Cn1nc(N2CCN(c3ccccc3)CC2)ccc1=O)NCc1cccc(Cl)c1	.	.	i	.	i	.
COc1ccc(CN2C[C@H]3CON(C)[C@H]3C[C@H]2c2ccc(-c3ccccc3)cc2)cc1	-16%	.	?	.	i	-18%
CCOCC(O)CNc1ccccc1 (stereo not given)	10%	-3%	i	-5%	i	17%
Cc1ccc(C2C(C#N)=C(N)Oc3cc(N)ccc32)cc1 (stereo not given)	-10%	?	i	6%	i	-1%
CCOC(=O)CSc1nc(-c2ccncc2)ccc1C#N	-2%	12µM*	i	4%	i	6%
CC(C)Cc1cc(CN2CCC(CO)(Cc3cccc(C(F)(F)F)c3)CC2)[nH]n1	?	29%	i	?	?	?
CCC/C(C#Cc1ccsc1)=C1/c2ccccc2C(=O)N1c1ccccc1	-30%	23µM*	?	?	i	?
CCN(CC)S(=O)(=O)c1cccc(NC(=O)c2ccc(Br)cc2)c1	-9%	8%	6.5µM*	3%	i	-7%
Cc1ccc(S(=O)(=O)N2c3ccccc3OCC2c2ccccc2)cc1 (stereo not given)	?	16µM*	?	?	?	?

Source: PubChem (National Center for Advancing Translational Sciences (NCATS))
